Inconclusive results are not listed. Active and inactive are the calls of the source. The calls were made as follows: active = hit-call score of the fitted dose curve at least 0.9, where 1 is the maximum; inconclusive = response in the unintended direction; inactive = score below 0.9.
Read-out: Broad substrate specificity ATP-binding cassette transporter ABCG2 (Homo sapiens) (UniProt Q9UNQ0)
Assay: CLD_ABCG2_24hr: CellzDirect (CLD) Gene Expression Assay for ABC Transporter (ABCG2) at 24 hours (AID 2283685)
Method: CLD_24hr is a cell-based, multiplexed-readout assay that uses hepatocyte, a human liver primary cell, with measurements taken at 24 hours after chemical dosing in a 96-well plate.CLD_ABCG2_24hr is one of 16 assay component(s) measured or calculated from the CLD_24hr assay. It is designed to make measurements of mRNA induction, a form of inducible reporter, as detected with chemiluminescence signals by Quantitative Nuclease Protection Assay (qNPA) technology.Data from the assay component CLD_ABCG2_24hr was analyzed at the endpoint, CLD_ABCG2_24hr, in the positive analysis fitting direction relative to DMSO as the negative control and baseline of activity. Using a type of inducible reporter, gain-of-signal activity can be used to understand changes in the reporter gene as they relate to the gene ABCG2. Furthermore, this assay endpoint can be referred to as a primary readout. To generalize the intended target to other relatable targets, this assay endpoint is annotated to the transporter intended target family, where subfamily is ABC transporter.
Human hepatocyte cultures were treated daily for two consecutive days with fresh dosing solutions containing appropriate concentrations of the 320 ToxCast chemicals (chemical identities were blinded to CellzDirect and other ToxCast collaborators), vehicle control (0.2% DMSO), and positive control inducers as summarized in Table 1. Due to the large number of treatment groups and chemicals examined, the ToxCast chemicals were divided into two groups (spanning two independent cultures of hepatocytes from separate donor preparations (Hu778: ToxCast plates 1 and 2; Hu776: ToxCast plates 3 and 4). Each preparation of human hepatocyte cultures was treated with respective vehicle control, medium only control, set of six positive controls/reference chemicals for the five hepatic receptor pathways, and a subset of eight of the ToxCast chemicals (indoxacarb, pyrithiobac-sodium, norflurazon, cyhalofop-butyl, methomyl, thiram, acetochlor, and propiconazole). These replicate data, coupled with internal replicates designed within the blinded ToxCast chemical library, provided additional data to evaluate interindividual differences between hepatocyte preparations and their potential impact on chemical profiles.Cell morphology and integrity were evaluated using phase-contrast microscopy as an indicator of hepatocyte cell health (Tyson & Green, 1987). Cultures for each treatment group (i.e., media, vehicle [0.2% DMSO], positive control inducers [multiple concentrations], and the ToxCast chemicals [multiple concentrations]) were observed and cell morphology was assessed relative to vehicle control cultures at each harvest time point (0, 6, 24, or 48 h). […] Images were evaluated at the conclusion of the study to assess changes in cell integrity and account for the effects of chemical exposure on uncharacteristic changes in concentration-dependent gene expression profiles. The results from these determinations of apparent cytotoxicity were annotated (yes/no) alongside the corresponding qNPA data for reference.At the conclusion of each treatment period, hepatocyte cultures (96-well) were washed with 1 volume of HBSS, lysed by addition of 25 ul ArrayPlate lysis buffer (HTG, Tucson, AZ), and 70 ul/well of Denaturation Oil, denatured by incubation at 95C for 10 min, and frozen at approximately -70C until analysis by nuclease protection assay (qNPA) (Roberts et al., 2007). For qNPA analysis, cell lysates were thawed at 50C for approximately 30 min, qNPA probes were added, and samples were incubated at 95C for 10 min to begin the detection process by denaturing the target RNA, dissociating the duplexes and secondary structure hybridization. At the conclusion of the hybridization period, S1 nuclease reagent was added to each sample to digest all nonprotected nucleotides at 50C for 60-90 min. […]

Sequence of Broad substrate specificity ATP-binding cassette transporter ABCG2 (Homo sapiens) (Q9UNQ0 whole entry, looked up): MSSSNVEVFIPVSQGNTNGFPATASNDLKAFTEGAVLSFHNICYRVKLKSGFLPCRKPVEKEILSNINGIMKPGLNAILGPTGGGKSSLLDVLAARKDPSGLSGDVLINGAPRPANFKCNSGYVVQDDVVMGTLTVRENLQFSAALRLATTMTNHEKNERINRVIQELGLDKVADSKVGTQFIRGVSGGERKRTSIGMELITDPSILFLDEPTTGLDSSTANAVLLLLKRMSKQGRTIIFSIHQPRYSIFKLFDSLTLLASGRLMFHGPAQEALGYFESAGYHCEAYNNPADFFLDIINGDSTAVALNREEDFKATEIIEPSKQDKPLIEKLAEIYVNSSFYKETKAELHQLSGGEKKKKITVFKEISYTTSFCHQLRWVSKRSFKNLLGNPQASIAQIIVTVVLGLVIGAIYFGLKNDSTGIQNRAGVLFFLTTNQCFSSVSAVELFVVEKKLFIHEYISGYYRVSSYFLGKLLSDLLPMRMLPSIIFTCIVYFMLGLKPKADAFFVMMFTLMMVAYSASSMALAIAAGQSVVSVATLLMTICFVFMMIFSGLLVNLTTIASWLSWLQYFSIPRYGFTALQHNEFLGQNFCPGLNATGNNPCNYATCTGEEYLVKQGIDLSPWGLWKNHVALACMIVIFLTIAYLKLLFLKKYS

SMILES	outcome
C=CCC1=C(C)C(OC(=O)C2C(C=C(C)C)C2(C)C)CC1=O (configuration not stated)	inactive
Cc1cc(Cl)ccc1OCC(=O)O	inactive
CCCCOC(=O)c1ccccc1C(=O)OCCCC	inactive
N#Cc1nn(-c2c(Cl)cc(C(F)(F)F)cc2Cl)c(N)c1S(=O)C(F)(F)F (configuration not stated)	inactive
Cc1ccc(-c2c(Cl)nc(C#N)n2S(=O)(=O)N(C)C)cc1	inactive
CCOC(=O)C(Cl)Cc1cc(-n2nc(C)n(C(F)F)c2=O)c(F)cc1Cl (configuration not stated)	inactive
CO/C=C(/C(=O)OC)c1ccccc1Oc1cc(Oc2ccccc2C#N)ncn1	inactive
CCc1nn(C)c(C(=O)NCc2ccc(C(C)(C)C)cc2)c1Cl	inactive
CC(C)(C)c1ccc(CSc2cnn(C(C)(C)C)c(=O)c2Cl)cc1	inactive
COc1nc(C)nc(NC(=O)NS(=O)(=O)c2ccccc2Cl)n1	inactive
COc1nc(C)nc(NC(=O)NS(=O)(=O)c2ccccc2CCC(F)(F)F)n1	inactive
C=CCC1=C(C)[C@@H](OC(=O)[C@@H]2[C@@H](C=C(C)C)C2(C)C)CC1=O	inactive
CNC(=O)ON=CC(C)(C)SC	inactive
CN(C)C(=S)SSC(=S)N(C)C	inactive
O=C(O)COc1nc(Cl)c(Cl)cc1Cl	inactive
COP(=S)(OC)Oc1nc(Cl)c(Cl)cc1Cl	inactive
CCOP(=S)(OCC)SCn1c(=O)oc2cc(Cl)ccc21	inactive
CCCCNC(=O)OCC#CI	inactive
COC(=O)N(OC)c1ccccc1COc1ccn(-c2ccc(Cl)cc2)n1	inactive

SMILES	outcome
CC(C)Oc1cc(-n2nc(C(C)(C)C)oc2=O)c(Cl)cc1Cl	inactive
CCCCNC(=O)n1c(NC(=O)OC)nc2ccccc21	inactive
Fc1ccc(Oc2ccnc3cc(Cl)cc(Cl)c23)cc1	inactive
COc1nc(NC(C)C)nc(NC(C)C)n1	inactive
Cc1c(F)c(F)c(COC(=O)C2C(/C=C(\Cl)C(F)(F)F)C2(C)C)c(F)c1F (configuration not stated)	inactive
N#CC(CCc1ccc(Cl)cc1)(Cn1cncn1)c1ccccc1 (configuration not stated)	inactive
CC(Oc1ccc(Cl)cc1Cl)C(=O)O (configuration not stated)	inactive
CCOC(=O)CC(SP(=S)(OC)OC)C(=O)OCC (configuration not stated)	inactive
CS/C(C)=N/OC(=O)N(C)SN(C)C(=O)O/N=C(\C)SC	inactive
CCON=C(CC)C1=C(O)CC(c2c(C)cc(C)cc2C)CC1=O (configuration not stated)	inactive
C#CCOS(=O)OC1CCCCC1Oc1ccc(C(C)(C)C)cc1 (configuration not stated)	inactive
C=CC1(C)OC(=O)N(c2cc(Cl)cc(Cl)c2)C1=O (configuration not stated)	inactive
Oc1ccccc1-c1ccccc1	inactive
COC(=O)C(C)Oc1ccc(Oc2ccc(Cl)cc2Cl)cc1 (configuration not stated)	inactive
COc1cnc(OC)n2nc(NS(=O)(=O)c3c(OCC(F)F)cccc3C(F)(F)F)nc12	inactive
OC(c1ccc(Cl)cc1)(c1cncnc1)c1ccccc1Cl (configuration not stated)	inactive
CCCC1COC(Cn2cncn2)(c2ccc(Cl)cc2Cl)O1 (configuration not stated)	inactive
CC1COC(Cn2cncn2)(c2ccc(Oc3ccc(Cl)cc3)cc2Cl)O1 (configuration not stated)	inactive
